{"source": "PubChem BioAssay (NCI)", "note": "Compounds without any hit were thinned out: in the full panel of roughly 83,000, 20% have a hit.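 The test compound was applied at a single concentration to cells in 96-well plates for 48 hours, and percent growth was recorded.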 Calls of active or inactive are those of the source. Rule for the calls: active = growth percent below 10; inactive = the rest.", "data": [{"system": "K-562 leukemia", "assay": "NCI-60 one-dose screen, 48 h (100 = growth as untreated, 0 = no growth, -100 = all killed)", "conditions": "10 µM unless noted", "values": [{"compound": "Fc1ccc(-c2nnc(-c3c(-c4ccc(F)cc4)nc4ncccn34)o2)cc1", "growth": "89.3% (inactive)"}, {"compound": "S=c1[nH]nc2sc3ccccc3n12", "growth": "107% (inactive)"}, {"compound": "Clc1ccc2nc(Cl)c3ccccc3c2c1", "growth": "88% (inactive)"}, {"compound": "CCOC(Cc1c(N)[nH]c(=S)[nH]c1=O)OCC", "growth": "98.5% (inactive)"}, {"compound": "COc1ccc(-c2nnc(COc3ccc(NC(=O)Nc4cc(C(F)(F)F)cc(C(F)(F)F)c4)cc3F)o2)cc1", "growth": "9.15% (active)"}, {"compound": "Clc1cccc(Cc2cn3cc(-c4ccccc4)nc3s2)c1", "growth": "21.1% (inactive)"}, {"compound": "ClC1=C(Cl)C(Cl)=C(Cl)C1=C/C=C/c1ccccc1", "growth": "-18.9% (active)"}, {"compound": "O=[N+]([O-])c1cnc(Sc2ccncn2)c([N+](=O)[O-])c1", "growth": "-46.9% (active)"}, {"compound": "O=C(N1CCC(CN=c2cc3n(-c4ccc(Cl)cc4)c4ccccc4nc-3cc2Nc2ccc(Cl)cc2)CC1)N1CC1", "growth": "-66.5% (active)"}, {"compound": "COc1cc(/C=C2\\CCC/C(=C\\c3ccc(OCC4CO4)c(OC)c3)C2=O)ccc1OCC1CO1", "note": "(centres undefined)", "growth": "-3.49% (active)"}, {"compound": "COc1ccc(-n2nnc(C(=O)O)c2-c2cc(OC)c(OC)c(OC)c2)cc1", "growth": "95.1% (inactive)"}, {"compound": "Nc1nc(N)c([N+](=O)[O-])c(=O)[nH]1", "growth": "108% (inactive)"}, {"compound": "Oc1[nH]c2ccccc2c1/C=c1/ccc2c(c1)N=C(c1cc(F)cc(F)c1)N=2", "growth": "12.8% (inactive)"}, {"compound": "O=c1ccn(C2CCCO2)c(=O)[nH]1", "note": "(centres undefined)", "growth": "105% (inactive)"}, {"compound": "COc1ccc2nc3cc(Cl)ccc3c(Nc3cc(C(C)C)c(O)cc3C)c2c1", "growth": "19.4% (inactive)"}, {"compound": "COc1ccc(-c2cnnn2-c2cc(OC)c3c(c2)OCO3)cc1", "growth": "0.651% (active)"}, {"compound": "CC1=CC(=O)C(C(C)=Nc2ccccc2Cl)C(=O)O1", "note": "(centres undefined)", "growth": "105% (inactive)"}, {"compound": "O=[P@@]1(c2ccccc2)O[C@H](COCc2ccccc2)[C@@H](OCc2ccccc2)[C@H](OCc2ccccc2)[C@H]1NCc1ccccc1", "growth": "6.58% (active)"}, {"compound": "COc1ccc(-c2noc(N)c2-c2cc(OC)c3c(c2)OCO3)cc1", "growth": "2.56% (active)"}, {"compound": "CN(C)c1nc(-c2ccco2)n2nc(-c3ccco3)cc2n1", "growth": "101% (inactive)"}, {"compound": "COc1cccc(C2C(C#N)=C(N)Oc3cc(OC)ccc32)c1", "note": "(centres undefined)", "growth": "-4.51% (active)"}, {"compound": "c1cnc2ccc3ncccc3c2c1", "growth": "106% (inactive)"}, {"compound": "O=C(c1ccccc1)c1ccco1", "growth": "102% (inactive)"}, {"compound": "CCOC(=O)C1=NN(c2ccc(Cl)cc2)C2C3N(c4ccc(Cl)cc4)N=C(C(=O)OCC)N3c3ccccc3N12", "note": "(centres undefined)", "growth": "70.7% (inactive)"}, {"compound": "Cc1cc(NC(=O)c2ccc(N)cc2)ccc1N=Nc1ccc2c(O)c(N=Nc3ccc(Cl)c(S(=O)(=O)O)c3)c(S(=O)(=O)O)cc2c1", "growth": "62.4% (inactive)"}, {"compound": "O=C(Nc1cccc(C(F)(F)F)c1)Nc1ccc(OCc2nnc(-c3ccc(Cl)cc3)o2)c(F)c1", "growth": "61% (inactive)"}, {"compound": "CCN1C(=O)c2ccc3c4c(ccc(c24)C1=O)C(=O)N(CCCNCc1ccccc1OC)C3=O", "growth": "-36% (active)"}, {"compound": "C=C1c2c(C)nn(-c3ccc(C#CCOC4OC(CO)C(O)C(O)C4O)cc3)c2N(C)C23C[C@H]1C1(C)c4c(C)nn(-c5ccc(C#CCOC6OC(CO)C(O)C(O)C6O)cc5)c4N(C)C(C)(C[C@H]12)C3", "note": "(some centres undefined)", "growth": "9.32% (active)"}, {"compound": "O=C(Nc1ccc(OCc2nnc(-c3ccccc3)o2)c(F)c1)Nc1ccc(Cl)c(C(F)(F)F)c1", "growth": "12.9% (inactive)"}, {"compound": "O=C(/C=C/c1ccccc1Cl)c1ccc(O)cc1", "growth": "32.8% (inactive)"}, {"compound": "O=C(Nc1ccncc1)C(=O)c1cn(S(=O)(=O)c2cccc(F)c2)c2ccccc12", "growth": "23.9% (inactive)"}, {"compound": "COc1cc(/C=C/C(=O)c2ccc(F)cc2)ccc1OCCCCCOc1cc2c(cc1OC)C(=O)N1CCCC1C=N2", "note": "(centres undefined)", "growth": "-6.46% (active)"}, {"compound": "O=C(/C=C/c1ccc(O)c(O)c1)N1CCN(c2ccc(Cl)cc2)CC1", "growth": "61.8% (inactive)"}, {"compound": "O=C(OCCBr)c1ccc(Cl)c([N+](=O)[O-])c1", "growth": "82.9% (inactive)"}, {"compound": "COc1ccc2c(c1)/C(=C\\c1c[nH]c3ccc(F)cc13)C(=O)N2", "growth": "62.5% (inactive)"}, {"compound": "Cc1cc(C(=O)O)c(C)cc1C(=O)O", "growth": "101% (inactive)"}, {"compound": "O=C1/C(=N/O)CCc2ccccc21", "growth": "19.4% (inactive)"}]}, {"system": "MALME-3M melanoma", "assay": "NCI-60 one-dose screen, 48 h (100 = growth as untreated, 0 = no growth, -100 = all killed)", "conditions": "10 µM unless noted", "values": [{"compound": "Fc1ccc(-c2nnc(-c3c(-c4ccc(F)cc4)nc4ncccn34)o2)cc1", "growth": "121% (inactive)"}, {"compound": "S=c1[nH]nc2sc3ccccc3n12", "growth": "122% (inactive)"}, {"compound": "Clc1ccc2nc(Cl)c3ccccc3c2c1", "growth": "67.2% (inactive)"}, {"compound": "CCOC(Cc1c(N)[nH]c(=S)[nH]c1=O)OCC", "growth": "99.5% (inactive)"}, {"compound": "COc1ccc(-c2nnc(COc3ccc(NC(=O)Nc4cc(C(F)(F)F)cc(C(F)(F)F)c4)cc3F)o2)cc1", "growth": "-16.5% (active)"}, {"compound": "Clc1cccc(Cc2cn3cc(-c4ccccc4)nc3s2)c1", "growth": "85.5% (inactive)"}, {"compound": "ClC1=C(Cl)C(Cl)=C(Cl)C1=C/C=C/c1ccccc1", "growth": "-38.8% (active)"}, {"compound": "O=[N+]([O-])c1cnc(Sc2ccncn2)c([N+](=O)[O-])c1", "growth": "-53% (active)"}, {"compound": "O=C(N1CCC(CN=c2cc3n(-c4ccc(Cl)cc4)c4ccccc4nc-3cc2Nc2ccc(Cl)cc2)CC1)N1CC1", "growth": "-72.5% (active)"}, {"compound": "COc1cc(/C=C2\\CCC/C(=C\\c3ccc(OCC4CO4)c(OC)c3)C2=O)ccc1OCC1CO1", "note": "(centres undefined)", "growth": "26.2% (inactive)"}, {"compound": "COc1ccc(-n2nnc(C(=O)O)c2-c2cc(OC)c(OC)c(OC)c2)cc1", "growth": "112% (inactive)"}, {"compound": "Nc1nc(N)c([N+](=O)[O-])c(=O)[nH]1", "growth": "118% (inactive)"}, {"compound": "Oc1[nH]c2ccccc2c1/C=c1/ccc2c(c1)N=C(c1cc(F)cc(F)c1)N=2", "growth": "101% (inactive)"}, {"compound": "O=c1ccn(C2CCCO2)c(=O)[nH]1", "note": "(centres undefined)", "growth": "116% (inactive)"}, {"compound": "COc1ccc2nc3cc(Cl)ccc3c(Nc3cc(C(C)C)c(O)cc3C)c2c1", "growth": "39.3% (inactive)"}, {"compound": "COc1ccc(-c2cnnn2-c2cc(OC)c3c(c2)OCO3)cc1", "growth": "34.4% (inactive)"}, {"compound": "CC1=CC(=O)C(C(C)=Nc2ccccc2Cl)C(=O)O1", "note": "(centres undefined)", "growth": "123% (inactive)"}, {"compound": "O=[P@@]1(c2ccccc2)O[C@H](COCc2ccccc2)[C@@H](OCc2ccccc2)[C@H](OCc2ccccc2)[C@H]1NCc1ccccc1", "growth": "-7.61% (active)"}, {"compound": "COc1ccc(-c2noc(N)c2-c2cc(OC)c3c(c2)OCO3)cc1", "growth": "-2.12% (active)"}, {"compound": "CN(C)c1nc(-c2ccco2)n2nc(-c3ccco3)cc2n1", "growth": "131% (inactive)"}, {"compound": "COc1cccc(C2C(C#N)=C(N)Oc3cc(OC)ccc32)c1", "note": "(centres undefined)", "growth": "36.6% (inactive)"}, {"compound": "c1cnc2ccc3ncccc3c2c1", "growth": "146% (inactive)"}, {"compound": "O=C(c1ccccc1)c1ccco1", "growth": "108% (inactive)"}, {"compound": "CCOC(=O)C1=NN(c2ccc(Cl)cc2)C2C3N(c4ccc(Cl)cc4)N=C(C(=O)OCC)N3c3ccccc3N12", "note": "(centres undefined)", "growth": "132% (inactive)"}, {"compound": "Cc1cc(NC(=O)c2ccc(N)cc2)ccc1N=Nc1ccc2c(O)c(N=Nc3ccc(Cl)c(S(=O)(=O)O)c3)c(S(=O)(=O)O)cc2c1", "growth": "105% (inactive)"}, {"compound": "O=C(Nc1cccc(C(F)(F)F)c1)Nc1ccc(OCc2nnc(-c3ccc(Cl)cc3)o2)c(F)c1", "growth": "55.7% (inactive)"}, {"compound": "CCN1C(=O)c2ccc3c4c(ccc(c24)C1=O)C(=O)N(CCCNCc1ccccc1OC)C3=O", "growth": "-87.6% (active)"}, {"compound": "C=C1c2c(C)nn(-c3ccc(C#CCOC4OC(CO)C(O)C(O)C4O)cc3)c2N(C)C23C[C@H]1C1(C)c4c(C)nn(-c5ccc(C#CCOC6OC(CO)C(O)C(O)C6O)cc5)c4N(C)C(C)(C[C@H]12)C3", "note": "(some centres undefined)", "growth": "5.2% (active)"}, {"compound": "O=C(Nc1ccc(OCc2nnc(-c3ccccc3)o2)c(F)c1)Nc1ccc(Cl)c(C(F)(F)F)c1", "growth": "8.78% (active)"}, {"compound": "O=C(/C=C/c1ccccc1Cl)c1ccc(O)cc1", "growth": "93.1% (inactive)"}, {"compound": "O=C(Nc1ccncc1)C(=O)c1cn(S(=O)(=O)c2cccc(F)c2)c2ccccc12", "growth": "58.2% (inactive)"}, {"compound": "COc1cc(/C=C/C(=O)c2ccc(F)cc2)ccc1OCCCCCOc1cc2c(cc1OC)C(=O)N1CCCC1C=N2", "note": "(centres undefined)", "growth": "-77.6% (active)"}, {"compound": "O=C(/C=C/c1ccc(O)c(O)c1)N1CCN(c2ccc(Cl)cc2)CC1", "growth": "66.2% (inactive)"}, {"compound": "O=C(OCCBr)c1ccc(Cl)c([N+](=O)[O-])c1", "growth": "97.2% (inactive)"}, {"compound": "COc1ccc2c(c1)/C(=C\\c1c[nH]c3ccc(F)cc13)C(=O)N2", "growth": "120% (inactive)"}, {"compound": "Cc1cc(C(=O)O)c(C)cc1C(=O)O", "growth": "89.5% (inactive)"}, {"compound": "O=C1/C(=N/O)CCc2ccccc21", "growth": "91.7% (inactive)"}]}]}
